Our source for the binding signal values is paper PMC7862700, “An all-to-all approach to the identification of sequence-specific readers for epigenetic DNA modifications on cytosine”.

Test in all cases: DAPPL (digital affinity profiling via proximity ligation, sequencing); 10 mM Tris-HCl pH 7.5, 50 mM NaCl, 1 mM DTT, 4% glycerol, room temperature, 30 min; GST-TFs on glutathione beads, 16-mer random dsDNA library, 0.1% formaldehyde crosslink after washing; high values mean tight binding
Holding throughout (conditions): protein: recombinant; tags: N-terminal GST; dsDNA, one strand shown

The target of one assay is T1, FLI1 (Homo sapiens, UniProt Q01543 1-452).
T1 sequence: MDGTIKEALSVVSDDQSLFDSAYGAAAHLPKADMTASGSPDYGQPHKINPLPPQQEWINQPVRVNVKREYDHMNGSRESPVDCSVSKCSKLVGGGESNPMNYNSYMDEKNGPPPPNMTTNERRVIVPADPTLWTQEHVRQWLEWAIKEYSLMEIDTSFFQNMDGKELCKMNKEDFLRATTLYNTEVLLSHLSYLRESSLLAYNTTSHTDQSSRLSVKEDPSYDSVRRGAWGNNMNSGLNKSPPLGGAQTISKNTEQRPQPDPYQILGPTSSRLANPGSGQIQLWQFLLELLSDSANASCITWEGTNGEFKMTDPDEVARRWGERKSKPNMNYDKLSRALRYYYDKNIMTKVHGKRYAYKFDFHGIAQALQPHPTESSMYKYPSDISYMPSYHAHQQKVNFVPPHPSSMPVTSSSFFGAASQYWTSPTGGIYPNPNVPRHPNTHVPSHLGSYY
A digest of the protocol:
(§1)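 Binding signal is given per hexamer as its read frequency for a factor divided by its frequency in the tag-only sample. GST-fused human transcription factors were expressed in yeast, captured on glutathione beads, barcoded with DNA and pooled with that sample, then incubated with 200 nmole of a 16-mer random double-stranded DNA library in Tris/NaCl/DTT/glycerol buffer for 30 min at room temperature. The pools were then washed, crosslinked, proximity-ligated, amplified by PCR and sequenced on an Illumina NextSeq500.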

A further assay has as its target T2, ELK1 (Homo sapiens, UniProt P19419 1-428).
T2 sequence: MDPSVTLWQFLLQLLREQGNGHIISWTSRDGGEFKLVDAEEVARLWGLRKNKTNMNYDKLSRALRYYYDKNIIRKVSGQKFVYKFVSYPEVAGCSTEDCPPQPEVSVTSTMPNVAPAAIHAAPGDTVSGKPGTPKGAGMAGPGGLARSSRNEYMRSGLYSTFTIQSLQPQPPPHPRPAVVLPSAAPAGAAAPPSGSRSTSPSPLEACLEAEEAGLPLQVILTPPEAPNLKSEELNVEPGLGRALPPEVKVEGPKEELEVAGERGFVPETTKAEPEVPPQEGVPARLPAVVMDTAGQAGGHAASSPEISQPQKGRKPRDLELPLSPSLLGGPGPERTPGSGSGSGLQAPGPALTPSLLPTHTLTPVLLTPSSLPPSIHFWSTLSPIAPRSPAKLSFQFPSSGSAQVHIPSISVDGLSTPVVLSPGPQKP
A digest of the protocol:
as §1

The next assay concerns the target T3, GABPA (Homo sapiens, UniProt Q06546 1-454).
T3 sequence: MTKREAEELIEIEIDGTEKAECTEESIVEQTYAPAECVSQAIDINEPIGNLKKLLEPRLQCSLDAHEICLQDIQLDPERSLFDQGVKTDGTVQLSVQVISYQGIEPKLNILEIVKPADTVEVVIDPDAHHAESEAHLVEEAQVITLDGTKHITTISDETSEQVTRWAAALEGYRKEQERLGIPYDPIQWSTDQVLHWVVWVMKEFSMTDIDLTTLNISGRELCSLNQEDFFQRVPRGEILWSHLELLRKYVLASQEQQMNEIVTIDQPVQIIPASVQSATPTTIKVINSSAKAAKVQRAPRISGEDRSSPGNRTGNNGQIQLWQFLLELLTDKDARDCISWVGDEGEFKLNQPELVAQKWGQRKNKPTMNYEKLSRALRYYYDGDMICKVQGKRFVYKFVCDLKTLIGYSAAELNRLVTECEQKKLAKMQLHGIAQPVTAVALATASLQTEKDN
The essentials: as §1

Another assay addresses T4, ERG (Homo sapiens, UniProt P11308 1-479).
T4 sequence: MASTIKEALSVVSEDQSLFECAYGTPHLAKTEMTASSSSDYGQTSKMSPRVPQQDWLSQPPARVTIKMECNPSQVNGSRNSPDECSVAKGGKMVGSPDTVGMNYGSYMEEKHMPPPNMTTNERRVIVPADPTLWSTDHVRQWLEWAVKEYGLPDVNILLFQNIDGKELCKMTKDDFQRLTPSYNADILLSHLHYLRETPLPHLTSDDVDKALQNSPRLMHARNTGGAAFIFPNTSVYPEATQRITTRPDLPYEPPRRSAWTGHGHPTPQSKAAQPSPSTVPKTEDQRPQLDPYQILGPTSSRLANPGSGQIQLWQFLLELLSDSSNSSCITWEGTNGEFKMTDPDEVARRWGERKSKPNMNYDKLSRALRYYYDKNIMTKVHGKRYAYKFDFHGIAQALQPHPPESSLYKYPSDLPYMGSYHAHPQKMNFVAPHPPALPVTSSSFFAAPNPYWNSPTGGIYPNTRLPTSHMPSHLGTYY
A digest of the protocol:
as §1

The next assay concerns the target ELF1 (Homo sapiens, UniProt P32519 1-619). The essentials: as §1
The next assay addresses T5, EHF (Homo sapiens, UniProt Q9NZC4 1-300).
T5 sequence: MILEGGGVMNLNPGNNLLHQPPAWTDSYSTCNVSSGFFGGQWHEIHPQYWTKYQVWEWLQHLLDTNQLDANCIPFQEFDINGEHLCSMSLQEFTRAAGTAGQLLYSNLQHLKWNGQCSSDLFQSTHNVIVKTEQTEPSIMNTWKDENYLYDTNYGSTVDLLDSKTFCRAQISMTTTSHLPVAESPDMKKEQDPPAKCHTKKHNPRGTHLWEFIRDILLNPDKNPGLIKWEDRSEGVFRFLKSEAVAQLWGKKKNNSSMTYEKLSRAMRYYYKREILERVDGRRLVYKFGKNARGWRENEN
The essentials: as §1

In a further assay the target is SPI1 (Homo sapiens, UniProt P17947 1-270). A digest of the protocol: as §1
The target in the next assay is SPIB (Homo sapiens, UniProt Q01892 1-262). The essentials:
as §1

The next assay addresses T6, ELK3 (Homo sapiens, UniProt P41970 1-407).
T6 sequence: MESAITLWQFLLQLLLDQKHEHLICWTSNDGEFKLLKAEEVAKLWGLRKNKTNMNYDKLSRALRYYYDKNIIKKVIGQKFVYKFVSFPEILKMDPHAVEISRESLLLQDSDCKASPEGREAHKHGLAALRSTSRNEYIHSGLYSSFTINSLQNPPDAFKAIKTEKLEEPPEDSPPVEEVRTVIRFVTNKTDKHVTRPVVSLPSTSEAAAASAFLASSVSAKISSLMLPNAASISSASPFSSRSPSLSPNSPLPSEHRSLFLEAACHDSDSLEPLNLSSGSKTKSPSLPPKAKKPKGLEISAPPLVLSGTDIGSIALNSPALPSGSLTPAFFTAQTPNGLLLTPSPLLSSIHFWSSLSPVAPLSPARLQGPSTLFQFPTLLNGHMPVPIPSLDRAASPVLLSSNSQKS
The essentials:
as §1

The target of the next assay is T7, FEV (Homo sapiens, UniProt Q99581 1-238).
T7 sequence: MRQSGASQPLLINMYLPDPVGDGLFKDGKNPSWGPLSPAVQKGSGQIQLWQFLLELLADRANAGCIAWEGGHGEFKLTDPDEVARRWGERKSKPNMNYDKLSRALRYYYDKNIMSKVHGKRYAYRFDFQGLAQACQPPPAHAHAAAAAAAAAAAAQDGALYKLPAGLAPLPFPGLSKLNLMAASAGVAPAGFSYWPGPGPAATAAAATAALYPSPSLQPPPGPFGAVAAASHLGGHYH
A digest of the protocol:
as §1

The next assay deals with ETV5 (Homo sapiens, UniProt P41161 1-510). The essentials:
as §1

In the next assay the target is T8, SPIC (Homo sapiens, UniProt Q8N5J4 1-248).
T8 sequence: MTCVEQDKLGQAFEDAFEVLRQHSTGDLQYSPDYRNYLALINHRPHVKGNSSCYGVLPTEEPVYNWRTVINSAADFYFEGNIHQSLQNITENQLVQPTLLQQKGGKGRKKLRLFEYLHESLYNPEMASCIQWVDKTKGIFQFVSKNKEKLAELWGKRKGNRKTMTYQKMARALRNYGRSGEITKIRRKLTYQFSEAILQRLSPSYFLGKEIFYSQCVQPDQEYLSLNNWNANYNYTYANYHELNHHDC
The essentials:
as §1

For another assay, the target named is ELF4 (Homo sapiens, UniProt Q99607 1-663). A digest of the protocol:
as §1

The target in the next assay is T9, ELK4 (Homo sapiens, UniProt P28324-2 1-405).
T9 sequence: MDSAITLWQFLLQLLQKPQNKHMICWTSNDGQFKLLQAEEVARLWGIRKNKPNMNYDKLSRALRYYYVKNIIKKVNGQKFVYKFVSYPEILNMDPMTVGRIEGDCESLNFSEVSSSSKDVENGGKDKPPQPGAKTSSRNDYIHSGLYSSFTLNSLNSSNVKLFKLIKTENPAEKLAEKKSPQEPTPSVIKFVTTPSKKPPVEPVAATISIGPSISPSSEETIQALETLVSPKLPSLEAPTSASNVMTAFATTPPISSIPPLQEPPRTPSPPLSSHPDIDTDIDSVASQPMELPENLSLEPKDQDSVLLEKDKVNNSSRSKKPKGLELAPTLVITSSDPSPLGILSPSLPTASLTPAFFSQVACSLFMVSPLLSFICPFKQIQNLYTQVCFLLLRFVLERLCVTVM
A digest of the protocol: as §1

The next assay deals with T10, ETV2 (Homo sapiens, UniProt O00321 1-342).
T10 sequence: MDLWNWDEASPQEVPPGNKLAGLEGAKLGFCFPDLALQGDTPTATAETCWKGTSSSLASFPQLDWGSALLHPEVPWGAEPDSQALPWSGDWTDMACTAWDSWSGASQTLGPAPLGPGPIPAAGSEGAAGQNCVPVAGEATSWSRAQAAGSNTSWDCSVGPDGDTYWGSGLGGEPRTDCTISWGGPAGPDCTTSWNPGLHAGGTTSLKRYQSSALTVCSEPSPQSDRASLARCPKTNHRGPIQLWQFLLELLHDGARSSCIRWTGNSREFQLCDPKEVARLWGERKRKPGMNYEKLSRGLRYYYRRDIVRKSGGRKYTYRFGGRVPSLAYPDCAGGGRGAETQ
A digest of the protocol: as §1

For the next assay, the target named is ETV1 (Homo sapiens, UniProt P50549 1-477). The essentials: as §1
ETV1, sequence (P50549 whole entry): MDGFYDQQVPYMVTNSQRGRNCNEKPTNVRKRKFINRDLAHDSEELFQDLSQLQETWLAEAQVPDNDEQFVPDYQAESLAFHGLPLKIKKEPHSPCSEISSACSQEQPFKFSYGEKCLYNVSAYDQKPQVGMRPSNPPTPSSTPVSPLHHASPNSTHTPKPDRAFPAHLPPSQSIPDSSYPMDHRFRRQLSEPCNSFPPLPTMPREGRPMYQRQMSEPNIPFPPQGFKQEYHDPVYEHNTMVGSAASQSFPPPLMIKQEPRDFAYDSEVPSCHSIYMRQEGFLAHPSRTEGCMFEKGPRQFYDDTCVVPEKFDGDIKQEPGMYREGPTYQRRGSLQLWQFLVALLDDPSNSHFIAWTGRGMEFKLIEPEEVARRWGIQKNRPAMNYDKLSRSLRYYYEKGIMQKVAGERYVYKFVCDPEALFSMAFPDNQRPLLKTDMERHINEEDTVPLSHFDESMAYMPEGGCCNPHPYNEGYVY

SPIB, sequence (Q01892 whole entry): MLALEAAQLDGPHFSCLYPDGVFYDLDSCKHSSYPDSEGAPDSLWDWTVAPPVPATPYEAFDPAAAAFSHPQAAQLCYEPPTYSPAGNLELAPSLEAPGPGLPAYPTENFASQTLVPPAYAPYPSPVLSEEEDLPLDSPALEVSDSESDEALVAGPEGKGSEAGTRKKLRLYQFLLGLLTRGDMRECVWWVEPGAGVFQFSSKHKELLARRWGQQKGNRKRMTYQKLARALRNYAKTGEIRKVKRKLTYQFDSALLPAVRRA
ETV5, sequence (P41161 whole entry): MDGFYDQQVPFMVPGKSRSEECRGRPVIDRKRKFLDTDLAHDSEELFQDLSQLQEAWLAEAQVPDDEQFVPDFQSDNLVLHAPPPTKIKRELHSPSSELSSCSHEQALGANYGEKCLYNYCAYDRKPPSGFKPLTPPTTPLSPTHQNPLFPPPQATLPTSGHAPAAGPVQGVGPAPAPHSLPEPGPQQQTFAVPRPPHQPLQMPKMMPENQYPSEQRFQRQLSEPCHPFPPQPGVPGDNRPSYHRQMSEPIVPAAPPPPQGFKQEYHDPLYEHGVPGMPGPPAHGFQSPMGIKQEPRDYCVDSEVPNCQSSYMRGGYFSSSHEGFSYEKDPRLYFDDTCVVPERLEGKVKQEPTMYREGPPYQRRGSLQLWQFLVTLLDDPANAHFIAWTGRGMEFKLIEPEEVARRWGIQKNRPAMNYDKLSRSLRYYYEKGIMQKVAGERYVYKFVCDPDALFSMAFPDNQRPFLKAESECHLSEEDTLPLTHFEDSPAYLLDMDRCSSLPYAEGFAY
ELF4, sequence (Q99607 whole entry): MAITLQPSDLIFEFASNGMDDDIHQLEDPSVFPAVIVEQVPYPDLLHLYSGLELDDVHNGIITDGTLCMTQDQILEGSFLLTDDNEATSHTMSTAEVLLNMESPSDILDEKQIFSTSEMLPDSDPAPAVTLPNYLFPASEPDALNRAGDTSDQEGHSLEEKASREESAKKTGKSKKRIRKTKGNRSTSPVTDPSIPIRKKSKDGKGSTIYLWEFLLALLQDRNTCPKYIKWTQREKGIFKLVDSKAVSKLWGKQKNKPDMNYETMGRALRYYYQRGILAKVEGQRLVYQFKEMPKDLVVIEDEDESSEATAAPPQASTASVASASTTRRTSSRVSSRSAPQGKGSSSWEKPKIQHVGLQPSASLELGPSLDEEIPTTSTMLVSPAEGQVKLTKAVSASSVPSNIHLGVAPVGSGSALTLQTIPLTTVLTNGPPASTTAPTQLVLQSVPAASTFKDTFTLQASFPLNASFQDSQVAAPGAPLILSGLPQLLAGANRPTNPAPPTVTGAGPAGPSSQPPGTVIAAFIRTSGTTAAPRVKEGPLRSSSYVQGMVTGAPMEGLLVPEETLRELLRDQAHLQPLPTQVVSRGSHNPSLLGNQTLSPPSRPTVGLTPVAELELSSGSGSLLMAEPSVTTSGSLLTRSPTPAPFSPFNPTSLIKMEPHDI
ELF1, sequence (P32519 whole entry): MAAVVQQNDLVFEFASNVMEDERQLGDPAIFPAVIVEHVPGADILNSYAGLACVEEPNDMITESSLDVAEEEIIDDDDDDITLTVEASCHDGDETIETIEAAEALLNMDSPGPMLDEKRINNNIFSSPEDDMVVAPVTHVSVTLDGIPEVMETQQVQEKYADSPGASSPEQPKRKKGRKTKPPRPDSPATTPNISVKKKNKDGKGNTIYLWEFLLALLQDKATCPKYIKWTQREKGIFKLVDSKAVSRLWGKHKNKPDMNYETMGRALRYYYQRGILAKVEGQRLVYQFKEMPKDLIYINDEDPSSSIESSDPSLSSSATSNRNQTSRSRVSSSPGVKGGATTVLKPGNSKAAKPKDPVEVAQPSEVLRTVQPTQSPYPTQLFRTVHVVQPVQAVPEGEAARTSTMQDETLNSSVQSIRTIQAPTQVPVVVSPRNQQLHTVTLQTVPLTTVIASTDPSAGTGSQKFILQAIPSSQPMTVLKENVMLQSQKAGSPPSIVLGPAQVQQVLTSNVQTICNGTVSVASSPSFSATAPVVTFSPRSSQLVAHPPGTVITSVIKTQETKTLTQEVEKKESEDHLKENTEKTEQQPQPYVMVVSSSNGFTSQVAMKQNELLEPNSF

For the sequence GTCCAC, the binding signal was 1.03 fold enrichment (6-mer frequency, TF over GST control) with FLI1; 1.07 fold enrichment (6-mer frequency, TF over GST control) with ELK1; 1.11 fold enrichment (6-mer frequency, TF over GST control) in the assay with GABPA; 1.03 fold enrichment (6-mer frequency, TF over GST control) in the assay with ERG; 1.02 fold enrichment (6-mer frequency, TF over GST control) with ELF1; 1.12 fold enrichment (6-mer frequency, TF over GST control) with EHF. In addition, the binding signal with SPI1 was 1.02 fold enrichment (6-mer frequency, TF over GST control); with SPIB, 1.09 fold enrichment (6-mer frequency, TF over GST control); in the assay with ELK3, 1.04 fold enrichment (6-mer frequency, TF over GST control); with FEV, 1.08 fold enrichment (6-mer frequency, TF over GST control); with ETV5, 1.07 fold enrichment (6-mer frequency, TF over GST control); with SPIC, 1.05 fold enrichment (6-mer frequency, TF over GST control). For the same sequence, the binding signal in the assay with ELF4 was 1.06 fold enrichment (6-mer frequency, TF over GST control); with ELK4, 1.07 fold enrichment (6-mer frequency, TF over GST control); with ETV2, 1.14 fold enrichment (6-mer frequency, TF over GST control).
For TGCTTG, the binding signal is 1.31 fold enrichment (6-mer frequency, TF over GST control) with FLI1; 1.15 fold enrichment (6-mer frequency, TF over GST control) in the assay with ELK1; 1.11 fold enrichment (6-mer frequency, TF over GST control) in the assay with GABPA; 1.15 fold enrichment (6-mer frequency, TF over GST control) with ERG; 1.18 fold enrichment (6-mer frequency, TF over GST control) with ELF1; 1.31 fold enrichment (6-mer frequency, TF over GST control) with EHF. The binding signal with SPI1 is 1.17 fold enrichment (6-mer frequency, TF over GST control); in the assay with SPIB it was 1.2 fold enrichment (6-mer frequency, TF over GST control); with ELK3, 1.11 fold enrichment (6-mer frequency, TF over GST control); with FEV, 1.09 fold enrichment (6-mer frequency, TF over GST control); with ETV5 it was 1.2 fold enrichment (6-mer frequency, TF over GST control); with SPIC, 1.31 fold enrichment (6-mer frequency, TF over GST control). The binding signal is 1.12 fold enrichment (6-mer frequency, TF over GST control) with ELF4; 1.4 fold enrichment (6-mer frequency, TF over GST control) in the assay with ELK4; 1.26 fold enrichment (6-mer frequency, TF over GST control) with ETV2; 1.21 fold enrichment (6-mer frequency, TF over GST control) with ETV1.
